From PubChem BioAssay (Tox21)
The source made the active and inactive calls. Calls follow the shape of the dose curve; as a rule, active = well fitted curve in the direction sought with a large enough effect in the repeat runs; inconclusive = weak or mixed curves; inactive = flat fitted curve, though single readings scatter. Non-standard residues stand in square brackets, D forms with d. Residues, ends and D or L forms follow the SMILES beside them. *: point of attachment. Sta = CC(C)C[C@H](N)[C@@H](O)CC(=O)O; Isovaleryl = CC(C)CC(=O)*

Test: qHTS assay to test for compound auto fluorescence at 590 nm (red) in HEK293 cell free culture (AID 720683)
Details: cell-free medium autofluorescence, Ex540/Em590 red; series mostly up to 91.3 µM; fluorescence, % of fluorescent control: at the top concentration
From the text: U.S. Tox21 Program National Center for Advancing Translational Sciences [NCATS] NIH Chemical Genomics Center [NCGC] U.S. Environmental Protection Agency [EPA] National Institutes of Environmental Health Sciences [NIEHS] National Toxicology Program [NTP] U.S. Food and Drug Administration [FDA] Tox21 Assay Overview: Compound auto fluorescence often interferes with screening of the compound library against various biological targets and signaling pathways. Some of these compounds may have fluorophoric properties. Such properties may interfere with the assay outputs resulting in false positives and/or negatives. To decrease such complications and ensure the compound activities are relevant in terms of biological response, the Tox21 10K compound library was screened for auto fluorescence. From the fluorophores used as reporter signals in our screening assays, the auto fluorescence equivalencies of compounds against three fluorophores have been evaluated: Triamterene, Fluorescein and Rose Bengal sodium for blue, green and red fluorescence, respectively. The fluorescence intensities were measured using Excitation/Emission wavelengths at 405/460nm, 485/535nm and 540/590nm for blue, green and red labels, respectively. This assay includes the red fluorescence data.
Tox21 Assay Protocol Summary: 5 uL of culture medium (DMEM containing 10% FBS) per well was dispensed into black wall/clear bottom 1536-well plates using a Multidrop Combi Dispenser (ThermoFisher Scientific, Waltham, MA). After 23 nL compound or DMSO vehicle was transferred into assay plate by a pintool work station (Kalypsys, San Diego, CA), fluorescence intensities in the assay plates were measured by an Envision (PerkinElmer, Shelton, CT) plate reader using three labels for measuring blue, green and red fluorescence at […] 460, 535 and 590nm respectively.
% is scaled to controls: 0 for no effect and ±100 for the full control effect.

| SMILES | fluorescence, % of fluorescent control |
| --- | --- |
| O=C(O)COc1ccc2ccccc2c1 | 0.0156% (inactive) |
| CCC(=O)OCCOc1ccccc1 | -0.0545% (inactive) |
| CC(=O)Nc1ccc(S(=O)(=O)Nc2cc(C)on2)cc1 | -0.114% [at 46 µM] (inactive) |
| COC(=O)c1ccc(C(=O)O)cc1 | -0.285% (inactive) |
| Cc1cc(O)c(Cl)cc1C | -0.0206% (inactive) |
| CC12CCCC=C1C(=O)OC2=O (stereo not given) | 0.278% (inactive) |
| CC(=O)OC1CCC(C(C)(C)C)CC1 (stereo not given) | -0.0851% (inactive) |
| O=C(c1ccccc1)c1cccc(O)c1 | -0.0242% [at 95.7 µM] (inactive) |
| c1coc(Cn2cccc2)c1 | 0.0141% (inactive) |
| C=CC(C)(CCC=C(C)C)OC(=O)C(C)C (stereo not given) | 0.0693% (inactive) |
| COC(=O)c1c(C)cc(O)c(C)c1O | -0.261% (inactive) |
| C=COCCCCO | -0.467% (inactive) |
| CCCCCCCCCCCC(C)=O | -0.0394% (inactive) |
| CCOC(=O)c1ccc(N(C)C)cc1 | 0.3% (inactive) |
| C=CCN(CC=C)CC=C | -0.088% (inactive) |
| COC(C)(C)CC(C)=O | 0.187% (inactive) |
| CC(C)(C)C(=O)CCc1ccc(Cl)cc1 | -0.014% (inactive) |
| CC[C@@]1(c2ccccc2)NC(=O)N(C)C1=O | -0.0228% [at 46 µM] (inactive) |
| OCCC(F)(F)C(F)(F)C(F)(F)C(F)(F)C(F)(F)C(F)(F)F | -0.0142% (inactive) |
| CCOC(=O)CC | 0.0278% (inactive) |

| SMILES | fluorescence, % of fluorescent control |
| --- | --- |
| Cc1ccc2cccnc2c1 | 0.115% (inactive) |
| NNC(=O)CCCCC(=O)NN | 0.156% (inactive) |
| CC/C=C\CCOC(=O)c1ccccc1 | -0.144% (inactive) |
| CCCCCCCCOCCC#N | -0.0402% (inactive) |
| CCCCN=C(N)N=C(N)N | 0.0275% [at 46 µM] (inactive) |
| COc1cc(NS(=O)(=O)c2ccc(N)cc2)ncn1 | -0.0018% [at 18.6 µM] (inactive) |
| COc1cc2nc(N3CCN(C(=O)C4CCCO4)CC3)nc(N)c2cc1OC (stereo not given) | -0.639% [at 46 µM] (inactive) |
| Cc1ccc(NC(N)=O)cc1 | 0.0861% (inactive) |
| NCC1CCC(C(=O)Oc2ccc(CCC(=O)O)cc2)CC1 (stereo not given) | -0.0365% [at 46 µM] (inactive) |
| CC(C)CC(=O)N[C@H](C(=O)N[C@H](C(=O)N[C@@H](CC(C)C)[C@@H](O)CC(=O)N[C@@H](C)C(=O)N[C@@H](CC(C)C)[C@@H](O)CC(=O)O)C(C)C)C(C)C (Isovaleryl-VV[Sta]A[Sta]-OH) | -0.346% [at 46 µM] (inactive) |
| O=S(=O)(O)c1cc(I)c(O)c2ncccc12 | -0.515% [at 46 µM] (inactive) |
| CCCC(=O)OC | -0.0599% (inactive) |
| COCCCOc1cc(C[C@@H](C[C@H](N)[C@@H](O)C[C@H](C(=O)NCC(C)(C)C(N)=O)C(C)C)C(C)C)ccc1OC | -0.0105% [at 46 µM] (inactive) |
| COc1ccc2cc(CCC(C)=O)ccc2c1 | 0.474% [at 18.6 µM] (inactive) |
| CCCCCCCCC1CO1 (stereo not given) | 0.0993% [at 95.7 µM] (inactive) |
| C[C@@H]1CC[C@@]2(OC1)O[C@H]1C[C@H]3[C@@H]4CC[C@H]5C[C@@H](O)CC[C@]5(C)[C@H]4CC(=O)[C@]3(C)[C@H]1[C@@H]2C | 0.195% [at 18.6 µM] (inactive) |
| CC(C)(C)OC(=O)c1ccccc1C(=O)O | -0.017% (inactive) |
| CCCCc1ccc(Cl)cc1 | 0.0407% (inactive) |
| O=Cc1ccc(C(=O)O)cc1 | -0.345% [at 95.7 µM] (inactive) |
| CCCCN1C(=O)c2ccccc2C1=O | 0.102% [at 95.7 µM] (inactive) |
